Out of some 16,000 compounds screened, about 5,100 (32%) were called active. Another 25% or so got no clear call; they are omitted. Calls come from the whole dose curve; as a rule, active = well fitted curve in the direction sought with a large enough effect; inconclusive = small, poorly fitted or top-dose-only effect, or effect the other way; inactive = no such curve, though single readings can be large or run the other way. This is one part of the list.
What follows are compounds tested against Cytochrome P450 3A4 (Homo sapiens) (UniProt P08684) (assay: Cytochrome panel assay with activity outcomes). Settings: recombinant CYP, pro-luciferin dealkylation, luminescence, p450-cyp3a4; series mostly up to 57.1 µM; activity, negative = inhibition: at the top concentration.
% is set by controls: 0 for no effect and ±100 for the full control effect.

Sequence of Cytochrome P450 3A4 (Homo sapiens) (P08684 whole entry, looked up): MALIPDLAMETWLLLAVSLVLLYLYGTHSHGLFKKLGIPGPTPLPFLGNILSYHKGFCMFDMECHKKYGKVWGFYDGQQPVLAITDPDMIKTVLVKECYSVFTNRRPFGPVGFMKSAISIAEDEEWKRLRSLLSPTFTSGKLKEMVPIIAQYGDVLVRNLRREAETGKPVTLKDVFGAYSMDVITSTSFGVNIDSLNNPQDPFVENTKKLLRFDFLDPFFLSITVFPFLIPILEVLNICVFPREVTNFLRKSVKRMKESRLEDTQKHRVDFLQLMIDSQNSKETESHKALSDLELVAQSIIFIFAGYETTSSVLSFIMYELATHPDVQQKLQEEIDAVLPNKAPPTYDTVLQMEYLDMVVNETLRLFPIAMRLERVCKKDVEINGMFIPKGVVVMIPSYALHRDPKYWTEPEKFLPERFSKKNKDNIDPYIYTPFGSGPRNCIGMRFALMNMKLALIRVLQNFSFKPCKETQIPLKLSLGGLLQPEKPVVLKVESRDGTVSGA

| SMILES | AC50 | activity, negative = inhibition |
| --- | --- | --- |
| COc1ccc(NC(=O)CSc2ccc3c4c(cccc24)C(=O)c2ccccc2-3)cc1 | 1 µM (active) |  |
| CC(Oc1ccc(Cl)cc1)C(=O)/C=C/N(C)C (stereo not given) |  | -20.2% (inactive) |
| COc1ccc(C(=O)N2CCC3(CC2)CN(C(=O)NC(C)C)C3)cc1 |  | -12.2% (inactive) |
| O=C(NCc1ccccn1)C1CC(c2ccc(Cl)c(Cl)c2)=NO1 (stereo not given) | 25.1 µM (active) |  |
| O=C(NNc1cccc(Cl)n1)Nc1ccccc1Cl | 12.6 µM (active) |  |
| CCOC(=O)N1CCN(S(=O)(=O)c2ccc3[nH]cc(C(=O)O)c(=O)c3c2)CC1 |  | -14.5% (inactive) |
| CC1=NC(C)(C)Cc2ccccc21 |  | -15.9% (inactive) |
| COc1cccc(C(=O)N(Cc2ccccc2)Cc2cc3cc4c(cc3[nH]c2=O)OCCO4)c1 | 3.98 µM (active) |  |
| CCn1nnnc1SCC(=O)NC1CCCC1 |  | -18.8% (inactive) |
| CCCCOc1ccc(C(=O)NCc2ccco2)cc1 |  | -3.62% (inactive) |
| O=C(Nc1cc(C(F)(F)F)ccc1-n1cncn1)c1ccc(Br)cc1 |  | -10.9% [at 2.29 µM] (inactive) |
| Fc1cc2nc(-c3ccncc3)[nH]c2cc1F | 1.41 µM (active) |  |
| CCCCCCOC(=O)C(C#N)c1nc2ccccc2nc1N1CCN(CC)CC1 (stereo not given) | 28.2 µM (active) |  |
| CC(=O)Nc1cccc(C(=O)OC(C(=O)c2ccc(C)c(C)c2)c2ccccc2)c1 (stereo not given) |  | 8% [at 2.29 µM] (inactive) |
| CCCC12CN3CC(CCC)(CN(C1)C3C(O)C(O)C(O)CO)C2=O (stereo not given) |  | 0.643% [at 11.4 µM] (inactive) |
| O=C(Nc1ccccc1)[C@@]12C[C@@H]1/C(=N/O)c1ccccc1O2 |  | -18.7% (inactive) |
| Cn1nc(C(F)(F)F)c(/C=N/OC(=O)c2ccc(Cl)cc2)c1Cl |  | -0.892% (inactive) |
| CCCC[C@@H]1C[C@H]1C(NC(=O)c1ccc(C(F)(F)F)cc1)c1ccc(C(=O)OC)cc1 (stereo not given in full) | 5.01 µM (active) |  |
| NC(=O)c1ccc(C2SCC(=O)N2Cc2ccccc2)cc1 (stereo not given) |  | 8.69% (inactive) |
| CCOc1ccc(NC(=O)Cn2nnc(C(=O)NCc3ccccc3OC)c2N)cc1 | 11.2 µM (active) |  |
| COCC(=O)N1CCC2(CCCN(Cc3ccccc3OC)C2)CC1 |  | -17.4% (inactive) |
| O=c1c(-c2ccc(F)cc2)nc2cnc(N3CCNCC3)nc2n1Cc1cccs1 | 10 µM (active) |  |
| COC(=O)[C@@]1(Cc2ccc(OC)cc2)[C@H]2c3cc(C(=O)N4CCCC4)n(Cc4nc5ccccc5[nH]4)c3C[C@H]2CN1C(=O)c1ccccc1 | 2 µM (active) |  |
| C[C@@H](NCc1cc(Br)cc2[nH]c(=O)c(=O)[nH]c12)P(=O)(O)O |  | -3.25% (inactive) |

| SMILES | AC50 | activity, negative = inhibition |
| --- | --- | --- |
| O=C(Nc1ccccc1)N1CC2(CCN(C(=O)c3cnccn3)CC2)C1 |  | 0.638% (inactive) |
| O=C(Nc1cccn2ncnc12)c1ccc(Cl)cc1Cl |  | -10.8% (inactive) |
| COc1ccccc1CN1CC[C@@]2(CCCN(S(=O)(=O)c3ccccc3)C2)C1 | 10 µM (active) |  |
| Clc1ccc(Cl)c(OCc2cc(-c3ccccc3Cl)on2)c1 |  | 10.7% (inactive) |
| COc1ccc(-c2nc(NC(=O)c3ccccc3)sc2-c2ccc([N+](=O)[O-])cc2)cc1 |  | 12.5% [at 2.29 µM] (inactive) |
| C[C@@H](C(=O)NCc1ccccn1)[C@@H]1C[C@@]1(C)[C@@H](NC(=O)OCc1ccccc1)c1ccccc1 | 10 µM (active) |  |
| O=C1O[C@@H]([C@H](O)[C@H](O)[C@H](O)CO)[C@@H](O)[C@@H]1O |  | -1% [at 11.4 µM] (inactive) |
| Cc1ccc(C(=O)NC2CCCCC2)cc1 |  | -27.2% (inactive) |
| CN1CCC2(CC1)CCN(C(=O)c1ccncc1)CC2 |  | -7.59% (inactive) |
| CSc1nc(N)c2ncn([C@H]3O[C@H](COP(=O)(O)OP(=O)(O)O)[C@@H](O)[C@@H]3O)c2n1 |  | -11.3% (inactive) |
| Cn1cc(-c2nc3cncnc3n(Cc3ccc(F)cc3)c2=O)c2ccccc21 |  | -13.8% (inactive) |
| Nc1nc(-c2ccccc2)cc(-c2ccccc2O)n1 |  | -4.62% (inactive) |
| NCCCC(=O)O |  | -1.16% (inactive) |
| O=C(NC1CCCc2ccccc21)C1CCN(S(=O)(=O)N2CCCCCC2)CC1 (stereo not given) | 7.94 µM (active) |  |
| COc1ccc(-n2c(=O)c(-c3ccc(F)cc3)nc3cnc(N4CCOCC4)nc32)cc1 |  | -15.1% (inactive) |
| FC(F)(F)c1ccc(N2CCOCC2)c(Nc2nc3ccccc3n3cnnc23)c1 | 22.4 µM (active) |  |
| CSc1nc2c(c(=O)[nH]1)C(c1ccncc1)C(C(=O)OC(C)C)=C(C)N2 (stereo not given) | 1.26 µM (active) |  |
| CC(C)(C)NC(=O)C(=O)N/N=C/c1ccc(Br)cc1 |  | 8.12% (inactive) |
| O=C1C(Cl)=C(Nc2ccc(S(=O)(=O)Nc3ccccn3)cc2)C(=O)c2ccccc21 |  | -10.8% [at 11.4 µM] (inactive) |
| COc1ccc(CCN2CC34C=CC(O3)C(C(=O)NCc3ccccc3)C4C2=O)cc1OC (stereo not given) | 2.82 µM (active) |  |
| Nc1nc(Nc2ccccc2)nc2c1ncn2[C@@H]1O[C@@H](CO)[C@H](O)[C@@H]1O |  | -3.64% (inactive) |
| COc1ccc(CC(=O)Nc2cccc(-c3nnc(-c4ccco4)o3)c2)cc1 | 2 µM (active) |  |
| COCCN1C(=O)C(=O)/C(=C(/O)c2cccc(OC)c2)C1c1ccco1 (stereo not given) |  | -0.898% (inactive) |
| Cc1nonc1NC(=O)OCCN1CCOC1=O |  | 1.72% (inactive) |

| SMILES | AC50 | activity, negative = inhibition |
| --- | --- | --- |
| Nc1nc2c(c(=O)[nH]1)N(C=O)[C@H](CNc1ccc(C(=O)N[C@@H](CCC(=O)O)C(=O)O)cc1)CN2 |  | -2.19% [at 25.6 µM] (inactive) |
| Cc1ccc(C(=O)NCCCN2CCOCC2)cc1N1CCCC1=O |  | 15.8% (inactive) |
| COc1cccc(Nc2ncc3nc(-c4cccs4)c(=O)n(CCC#N)c3n2)c1 | 6.31 µM (active) |  |
| CCCCCC1=C2CNC(Cc3ccccc3)(C(=O)OC)C=C2C(C)C1=O (stereo not given) | 15.8 µM (active) |  |
| CC(C)(C)C(=O)NC(=C(Cl)Cl)P(=O)(O)O |  | 10.5% (inactive) |
| Cn1c(/C(C#N)=C(\O)c2ccc(S(=O)(=O)N3CCCCC3)cc2)nc2ccccc21 | 14.1 µM (active) |  |
| C[C@@H]1/C=C\CC(=O)OC[C@H]2O[C@@H](C=C[C@@H]2O)[C@H](C)/C=C\CC(=O)OC[C@H]2O[C@H]1C=C[C@@H]2O |  | -21.3% [at 11.4 µM] (inactive) |
| Cc1nc(NC(=O)c2ccccc2)sc1-c1csc(Nc2cccc(Cl)c2)n1 | 10 µM (active) |  |
| Cc1nc2nc(SCC(=O)NCc3ccco3)nn2c(C)c1Cc1c(F)cccc1Cl | 10 µM (active) |  |
| O=C(N/N=C/C=C/c1ccc([N+](=O)[O-])cc1)c1cccs1 |  | -1.51% (inactive) |
| NC(=O)/C(=C\c1ccncc1)c1cccc2ccccc12 | 3.16 µM (active) |  |
| CCOC(=O)c1cnc2cc(-c3ccc(C)cc3)nn2c1-c1ccccc1 | 20 µM (active) |  |
| COC(=O)N1CCC[C@@]2(CCN(c3ncccn3)C2)C1 |  | -17.7% (inactive) |
| Cc1cc(NC(=O)COC(=O)c2ccc(NS(=O)(=O)c3ccc(C)c(C)c3)cc2)no1 | 5.01 µM (active) |  |
| CCn1c(=O)cc(SCC(=O)Nc2cc(OC)c(OC)c(OC)c2)c2ccccc21 | 5.01 µM (active) |  |
| COC(=O)NCC(c1cccnc1)N1CCN(c2ccccc2OC)CC1 (stereo not given) | 12.6 µM (active) |  |
| C#CCCCO/N=C1/C[C@@H](O)[C@@H](O)[C@@H]2[C@@H]3C(=O)N([C@@H](C)c4ccccc4)C(=O)[C@H]3CC[C@@H]12 | 3.98 µM (active) |  |
| COc1cc(C(=O)NC(=S)Nc2cccc(-c3cc4ccccc4oc3=O)c2)cc(OC)c1OC | 6.31 µM (active) |  |
| O=C1COc2ccccc2CN1 |  | 5.27% [at 2.29 µM] (inactive) |
| N#CCCn1c(=O)c(-c2cc(F)cc(F)c2)nc2cnc(Nc3ccccc3)nc21 |  | -28.1% (inactive) |
| CN1CCc2nc(N)nc(-c3nc(N)nc4c3CN(C)CC4)c2C1 |  | 3.49% [at 11.4 µM] (inactive) |
| O=C(O)[C@H]1CCCC[C@@H]1c1c2ccc(=O)c(O)c-2oc2c(O)c(O)ccc12 |  | -5.27% [at 11.4 µM] (inactive) |

Reference: PubChem BioAssay AID1851 (National Center for Advancing Translational Sciences (NCATS), 2009)
